# Results filed as inconclusive are left out. Activity calls are given as the source filed them. Calls come from the whole dose curve; as a rule, active = well fitted inhibition curve with a large enough effect; inconclusive = small, poorly fitted or top-dose-only effect; inactive = no such curve, though single readings can be large or run the other way.
# Assay: qHTS for Inhibitors of the Aldehyde Dehydrogenase Family (ALDH1A2, ALDH1A3, ALDH2, ALDH3A1) (AID 2061307); note: nearly all actives have a fitted effect of over 50% in size; for Potency: test system not described further here
# Conditions: ALDH inhibition qHTS; series mostly up to 50.3 µM; activity change, negative = inhibition: at the top concentration
# % is set by controls: 0 for no effect and ±100 for the full control effect; potency is the fitted concentration of half-maximal effect.
Compound,"activity change, negative = inhibition",Potency
COc1ccc(C(N)=O)cc1NC(=O)c1ccn(-c2ccc(F)cc2)n1,3% [at 34.4 µM] (inactive),
O=C(Nc1ccc2oc(-c3cccnc3)nc2c1)c1ccc(-c2ccccc2)o1,-22.6% [at 34.4 µM] (inactive),
O=C(Nc1nnc(-c2ccccn2)o1)c1ccc(Cl)cc1Cl,,12.7 µM (active)
CC(=O)c1ccc(NC(=O)c2cnn(-c3cccc(F)c3)c2-n2cccc2)cc1,-80.6% [at 34.4 µM] (inactive),
O=C1CC(c2c(F)cccc2F)c2sc(N3CCOCC3)nc2N1 (stereo not given),,11.3 µM (active)
Cc1c2c(=O)n(-c3ccccc3)[nH]c2cc(=O)n1Cc1ccccn1,-29% (inactive),
COc1cccc(CNc2ccc(S(=O)(=O)Nc3nc4ccccc4[nH]3)cc2)c1O,-9.18% (inactive),
Fc1ccc(Cn2cnc3ccccc32)cc1Cl,,8.96 µM (active)
Cc1ccccc1C(=O)N1CCc2cc(-c3nc(NC(=O)CC4CCOCC4)sc3C)ccc21,,4.47 µM (active)
CCOc1ccc(CNC(=O)c2cnc3c(C)cccn3c2=O)cc1,0.456% [at 34.4 µM] (inactive),
O=C(O)c1csc(-n2nc(C(F)(F)F)cc2-c2ccc(Cl)cc2)n1,-9.54% (inactive),
Cc1cc(Br)c2c(c1)/C(=C\C(=O)c1cccs1)C(=O)N2,,2.52 µM (active)
O=C(Nc1ccc(S(=O)(=O)N2CCOCC2)cc1)c1ccc(CN2CCc3ccccc3C2)cc1,13.7% (inactive),
O=C(c1ccc2ccccc2c1)c1no[n+]([O-])c1C(=O)c1ccc2ccccc2c1,,5.04 µM (active)
Cc1ccc(CNC(=O)c2cc(=O)c3cc(C)ccc3o2)cc1,-29.9% [at 34.4 µM] (inactive),
COc1ccc(-n2c(C)cc(C3=NNC(=NC4CC4)SC3)c2C)cc1,,4.49 µM (active)
CC(C)CCn1c(O)c(N=NC(=O)c2cccnc2)c2ccccc21,3.64% (inactive),
Cc1ccc(-n2ncc3c(Nc4cccc(C(=O)O)c4)ncnc32)cc1,0% (inactive),
Nc1nc2c(s1)C(c1ccc(F)cc1Cl)CC(=O)N2 (stereo not given),,4 µM (active)
O=C(Nc1ccc(S(=O)(=O)N2CCOCC2)cc1)c1ccc(CN2Cc3ccccc3C2)cc1,,0.316 µM (active)

Compound,"activity change, negative = inhibition",Potency
COc1ccc(NC(=O)c2cc(C3CC3)nc3c2c(C)nn3-c2ccccc2)cc1OC,-64.4% [at 34.4 µM] (inactive),
O=C(N/N=C/c1ccc(Sc2ccccn2)o1)c1cccc(F)c1,,15.9 µM (active)
O=C(Nc1ccc(C(=O)N2CCCC2)cc1)c1ccccc1F,,10.7 µM (active)
COc1ccc(-n2ncc3c2CCCC3NC(=O)c2ccc(F)c(F)c2)cc1 (stereo not given),-18.8% (inactive),
FC(F)(F)c1ccnn1-c1nc(-c2ccccc2Cl)cs1,-8.85% [at 34.4 µM] (inactive),
O=C(Nc1ccccc1F)c1nc(S(=O)(=O)Cc2ccccc2F)ncc1Cl,,3.16 µM (active)
N#Cc1cccc(-c2ccc3nc(-c4ccccc4)cn3c2)c1,-1.96% [at 34.4 µM] (inactive),
CCOC(=O)Cc1ccc(NC(=O)n2ncc3cc(Cl)ccc32)cc1,-0.401% (inactive),
Cc1ccc(NC(=O)Cc2c(C)nn(C)c2C)cc1F,,10 µM (active)
Cc1ccc(CNc2ncnc3c2oc2ccccc23)cc1,-1.39% (inactive),
CC(C)(C)c1ccccc1-n1c(CN2CCN(C(=O)c3ccco3)CC2)nc2ccccc2c1=O,0% (inactive),
CCOc1ccc(CNc2ccc3ccccc3c2)cc1,,2.83 µM (active)
CNc1nc2c(s1)C(c1ccccc1Br)CC(=O)N2 (stereo not given),,10.1 µM (active)
O=C(c1cccc(Cl)c1)c1no[n+]([O-])c1C(=O)c1cccc(Cl)c1,,12.7 µM (active)
COc1ccc(-n2ncc3c2CCCC3NC(=O)c2cc(NC(C)=O)ccn2)cc1 (stereo not given),-3.01% (inactive),
COc1ccc([N+](=O)[O-])c(S(=O)(=O)c2ccc(C)cc2)n1,,2.25 µM (active)
O=C(N/N=C/c1ccc(Br)o1)c1ccccc1,-9.38% (inactive),
COCc1ccc(-c2nn(Cc3ccccc3)c3ccccc23)o1,,11.3 µM (active)
O=C(Nc1ncc(CN2CCOCC2)s1)c1ccc(-c2cccc([N+](=O)[O-])c2)o1,,28.2 µM (active)
CC(NC(=O)c1ccco1)c1nc(-c2ccccc2)no1 (stereo not given),-45.8% [at 34.4 µM] (inactive),
